Measured values published in the supplement of paper PMC9262897, “Low-cost anti-mycobacterial drug discovery using engineered E. coli” (Nature Communications, 2022).
Where a name gives a salt, the structure may show the parent alone. ± gives the standard deviation of the averaged measurements.

Test system: E. coli TESEC Alr+ wild-type control
Assay: growth (OD600 after 10 h); higher = more growth (less inhibition)
Conditions: compound 0.1 mM; raw OD600 reference: median of DMSO wells 0.49, cell-free background 0.052
Method: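 TESEC Mtb Alr E. coli (ΔaraC ΔtolC ΔentC Δalr ΔdadX, arabinose-inducible Mtb Alr) or the Alr+ wild-type control strain, grown in defined M9-fructose medium without D-alanine in 96-well plates with Prestwick library compounds at 0.1 mM and 1% DMSO. Low Alr induction is 0.1 µM arabinose and high induction is 10 mM arabinose.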

Structure (SMILES)	growth
CN1CCN(C(=O)OC2c3nccnc3C(=O)N2c2ccc(Cl)cn2)CC1 (stereo not given) [Zopiclone]	0.454 ± 0.011
CNC(C)(C)Cc1ccccc1 [Mephentermine hemisulfate]	0.48 ± 0.047
C[C@]12CCC(=O)C(O)=C1CC[C@@H]1[C@@H]2CC[C@]2(C)C(=O)CC[C@@H]12 [Formestane]	0.392 ± 0.026
S=C(NC1CCCCC1)N1CCC(c2cnc[nH]2)CC1 [Thioperamide maleate]	0.561 ± 0.066
COc1ccc(CN2CCNCC2)c(OC)c1OC [Trimetazidine dihydrochloride]	0.584 ± 0.012
CN(C)[C@@H]1C(=O)C(C(N)=O)=C(O)[C@@]2(O)C(=O)C3=C(O)c4c(O)cccc4[C@@](C)(O)[C@H]3[C@H](O)[C@@H]12 [Oxytetracycline dihydrate]	0.0551 ± 0.00064
CC(C)[N+](C)(CCC(C(N)=O)(c1ccccc1)c1ccccc1)C(C)C [Isopropamide iodide]	0.516 ± 0.045
COc1ccc(OC)c(C(O)C(C)N)c1 (stereo not given) [Methoxamine hydrochloride]	0.458 ± 0.037
C[C@]12COC(=O)C[C@@H]1CC[C@@H]1[C@@H]2CC[C@@]2(C)[C@H]1CC[C@]2(C)O [Oxandrolone]	0.435 ± 0.042
CC[C@@]1(O)C(=O)OCc2c1cc1n(c2=O)Cc2cc3ccccc3nc2-1 [Camptothecine (S,+)]	0.477 ± 0.033
c1ccc2c(c1)OCC(C1=NCCN1)O2 (stereo not given) [Idazoxan hydrochloride]	0.598 ± 0.015
C[CH2][Hg][S]c1ccccc1C(=O)[O-].[Na+] [Thimerosal]	0.216 ± 0.1
O=c1[nH]c2ccccc2n1C1CCN(CCCC(c2ccc(F)cc2)c2ccc(F)cc2)CC1 [Pimozide]	0.52 ± 0.043
CC(O)(CS(=O)(=O)c1ccc(F)cc1)C(=O)Nc1ccc(C#N)c(C(F)(F)F)c1 (stereo not given) [Bicalutamide]	0.3777 ± 0.0027
C[N+]1(C)CCCC(OC(=O)C(O)(c2ccccc2)c2ccccc2)C1 (stereo not given) [Mepenzolate bromide]	0.435 ± 0.012
Cc1cccc(C)c1NC1=NCCCS1 [Xylazine]	0.487 ± 0.05
C#CCN(C)[C@H](C)Cc1ccccc1 [Selegiline hydrochloride]	0.441 ± 0.043
O=C(NCNC(=O)NC1C(=O)NC(=O)N1CO)NC1C(=O)NC(=O)N1CO (stereo not given) [Imidurea]	0.545 ± 0.022
CN(C)[C@@H]1C(=O)C(C(N)=O)=C(O)[C@@]2(O)C(=O)C3=C(O)c4c(O)cccc4[C@@](C)(O)[C@H]3C[C@@H]12 [Tetracycline hydrochloride]	0.0518 ± 0.0007
COc1cc2c(cc1OC)C(C)NCC2 (stereo not given)	0.453 ± 0.034

Structure (SMILES)	growth
C[C@H](N)[C@H](O)c1ccc(O)c(O)c1 [Levonordefrin]	0.465 ± 0.099
CCCC(C)(COC(N)=O)COC(=O)NC(C)C (stereo not given) [Carisoprodol]	0.594 ± 0.082
NCC(CC(=O)O)c1ccc(Cl)cc1 (racemic) [Baclofen (R,S)]	0.456 ± 0.038
C=C(C)[C@@H]1[C@H]2OC(=O)[C@@H]1[C@]1(O)C[C@H]3O[C@]34C(=O)O[C@H]2[C@]14C [Picrotoxinin]	0.479 ± 0.082
CC(C)N(CCC(C(N)=O)(c1ccccc1)c1ccccn1)C(C)C (stereo not given) [Disopyramide]	0.543 ± 0.056
O=C(CCCN1CCC2(CC1)C(=O)NCN2c1ccccc1)c1ccc(F)cc1 [Spiperone]	0.509 ± 0.042
CN1CCC2(C)c3cc(O)ccc3N(C)C12 (single isomer, unassigned; (-)) [(-)-Eseroline fumarate salt]	0.577 ± 0.095
CC(=O)OCC(=O)[C@H]1CC[C@H]2[C@@H]3CC[C@H]4C[C@H](O)CC[C@]4(C)[C@H]3C(=O)C[C@]12C [Alfadolone acetate]	0.474 ± 0.013
COc1cc([C@@H]2c3cc4c(cc3[C@H](O)[C@H]3COC(=O)[C@H]23)OCO4)cc(OC)c1OC [Podophyllotoxin]	0.545 ± 0.085
COc1ccc(Cc2nccc3cc(OC)c(OC)cc23)cc1OC [Papaverine hydrochloride]	0.579 ± 0.04
CC(NC(C)(C)C)C(=O)c1cccc(Cl)c1 (stereo not given) [Bupropion hydrochloride]	0.46 ± 0.026
Oc1ccc2c3c1O[C@H]1[C@@H](O)CC[C@@]4(O)[C@@H](C2)N(CC2CCC2)CC[C@]314 [Nalbuphine hydrochloride]	0.515 ± 0.011
C1CCc2nnnn2CC1 [Pentylenetetrazole]	0.46 ± 0.054
CN1[C@@H]2CC[C@H]1C[C@@H](OC(=O)[C@H](CO)c1ccccc1)C2 [Hyoscyamine (L)]	0.468 ± 0.045
CCC1=C[C@H]2CN3CCc4c([nH]c5ccccc45)[C@](C(=O)OC)(C2)[C@H]13 [Catharanthine]	0.4419 ± 0.0012
CNCC(O)c1ccc(O)cc1 (racemic) [(+,-)-Synephrine]	0.58 ± 0.057
CN[C@@H]1C[C@@H](c2ccc(Cl)c(Cl)c2)c2ccccc21 [Indatraline hydrochloride]	0.0509 ± 0.0003
O[C@@H]1CCCC[C@H]1N1CCC(c2ccccc2)CC1 [L(-)-vesamicol hydrochloride]	0.521 ± 0.091
CC(=O)O[C@H]1C[C@H](O[C@H]2[C@@H](O)C[C@H](O[C@H]3[C@@H](O)C[C@H](O[C@H]4CC[C@@]5(C)[C@H](CC[C@@H]6[C@@H]5C[C@@H](O)[C@]5(C)[C@@H](C7=CC(=O)OC7)CC[C@]65O)C4)O[C@@H]3C)O[C@@H]2C)O[C@H](C)[C@H]1O[C@@H]1O[C@H](CO)[C@@H](O)[C@H](O)[C@H]1O [Lanatoside C]	0.528 ± 0.096
O=c1c2ccccc2[se]n1-c1ccccc1 [Ebselen]	0.538 ± 0.076
